The molecules below were run on T1, YES. Conditions: concentration: 1 μM, replicates: in singlicate; n = 1.
T1 construct: gene YES1
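Also: KINOMEscan kinase panel screen.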

SMILES	%Inh
COc1cc(Nc2nccc(N3CCC(NC(=O)Nc4cc(C)ccc4C)C3)n2)cc(OC)c1OC (stereo not shown) [GSK1379762]	10%
COc1ccc(CNC(=O)NC2CCN(c3ccnc(Nc4cc(OC)c(OC)c(OC)c4)n3)C2)cc1 (stereo not shown) [GSK1379748]	0%
O=S(=O)(c1ccc(-c2ccnc3[nH]ccc23)cc1)N1CCCC1 [GSK846226]	8%
Cc1cccc(-c2nc(Nc3cccc(C(N)=O)c3)c3ccccc3n2)n1 [GW876019]	19%
O=C(Nc1n[nH]c2cc(-c3cccc(F)c3F)ccc12)C1CC1 [SB-733894]	0%
O=C(Nc1ccc2c(c1)OCO2)NC1CCN(c2ccnc(Nc3ccc(F)cc3)n2)C1 (stereo not shown) [GSK1379724]	0%
COc1ccc2nc(-c3cccc(C)n3)nc(Nc3ccncc3)c2c1 [GSK204919]	13%
Cc1ccc(-c2cc(-c3c[nH]nc3-c3ccccn3)ccn2)cc1 [GW684088]	17%
COc1ccccc1CNC(=O)c1cc(C(=O)c2ccccc2C)c[nH]1 [GSK364507]	16%
O=c1cc(N2CCOCC2)nc2n(Cc3cccc(Cl)c3Cl)ccn12 [GSK2286295]	14%
CCCc1ccc(S(=O)(=O)NC2CCN(c3ccnc(Nc4ccc(F)cc4)n3)C2)cc1 (stereo not shown) [GSK1379715]	22%
Cc1cccc(-c2nc(Nc3ccncc3)c3ccccc3n2)n1 [GW855857]	0%
COc1cc2ncnc(Nc3ccc4nc(-c5ccccc5)[nH]c4c3)c2cc1OC.Cl [GW282450]	5%
COc1ccccc1-c1ccc2c(NC(=O)C3CC3)n[nH]c2n1 [SB-711239]	0%
Cl.O=C(Nc1cccc(-c2nn3ncccc3c2-c2ccnc(Nc3cccnc3)n2)c1)c1c(F)cccc1F [GSK312879]	73%
Nc1nc(-c2nccs2)c(-c2ccnc3ccccc23)s1 [GW693542]	17%
CN(C)CCN(C)C(=O)c1cc(-c2ccncc2)c(-c2ccc(Cl)c(O)c2)o1.Cl.Cl [SB-710397]	0%

SMILES	%Inh
Nc1ncnc2[nH]c(-c3ccccc3)nc12 [AH5015]	18%
Cc1ccc(C(=O)Nc2ccc(Nc3ccnc4cc(-c5ccccn5)ccc34)cc2O)cc1.Cl [GW440146]	42%
Cc1ccc(NC(=O)Nc2cccc(Cl)c2)cc1-c1ccc(C(=O)Nc2ccncc2)cc1 [GSK1398468]	13%
Fc1cccc(COc2nnc(-c3ccc4c(c3)CCO4)o2)c1	0%
COc1cccc(-c2cc(-c3c[nH]nc3-c3ccccn3)ccn2)c1 [GW680338]	0%
COc1cc2ncn(-c3cc(OCC4CCCO4)c(C(N)=O)s3)c2cc1OC (stereo not shown) [GSK204607]	12%
CS(=O)(=O)c1ccc(-c2c(-c3ncn[nH]3)sc(N3CCOCC3)c2C#N)cc1	13%
Cl.NC(=O)c1cccc(Nc2nccc(Nc3ccc(Oc4cccc(Cl)c4)c(Cl)c3)n2)c1 [GW659008]	54%
Cc1cccc(-c2cc(Nc3ccncc3)c3ccccc3n2)n1 [GSK223675]	0%
CC1=C(C(=O)Nc2cc3cn[nH]c3cc2F)C(c2ccc(C(F)(F)F)cc2)CC(=O)N1 (stereo not shown) [GSK429286]	17%
Cc1nnc(-c2ccc3occ(-c4ccc(S(C)=O)cc4)c3c2)[nH]1 (stereo not shown)	0%
Cc1c(Cn2ccn3c(=O)cc(N4CCOCC4)nc23)cccc1C(F)(F)F [GSK2289044]	3%
CC(C)(C)c1ccc(C(=O)Nc2cn3cc(-c4cccnc4)ccc3n2)cc1	10%
O=C(Nc1n[nH]c2nc(-c3nccs3)c(Br)cc12)C1CC1 [SB-742251]	16%
Cc1csc(-c2nc(Nc3ccncc3)c3ccccc3n2)n1 [GW869640]	0%
C[C@@H]1CCCCN1c1cc(-c2ccc3c(N)n[nH]c3c2)nc(N)n1 [GSK2258759]	14%
Cc1cc(NCC(c2ccccc2)c2ccccc2)nc(NCc2ccc(C(F)(F)F)cc2)n1 [GW497681]	0%

Reference: article PMC5540273 (PLoS ONE, 2017)
